The values that follow come from PubChem BioAssay (NCATS).

Results filed as inconclusive are left out. Entries that show only a call come without a potency. Activity calls are given as the source filed them. The call rests on the fitted dose curve; in most records, active means well fitted inhibition curve with a large enough effect; inconclusive means small, poorly fitted or top-dose-only effect; inactive means no such curve, though single readings can be large or run the other way.

In the assay the test system is Zika virus NS2B-NS3 protease (linked construct). The assay can be described thus: Primary screen NINDS Rhodamine qHTS for Zika virus inhibitors (AID 1347160). Further: nearly all actives have a fitted effect of over 55% in size. As to conditions: purified NS2B-NS3 protease, Rhodamine110 substrate fluorescence; series mostly up to 57.1 µM. The method, boiled down: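 Percent inhibition, normalized to uninhibited and enzyme-free controls, is fitted to a 4-parameter Hill equation. Fluorescence change comes from a 15-min cleavage of 1.5 microM bis-peptide Rhodamine110 substrate by 25 nM linked NS2B-NS3 at room temperature.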
In general terms: qHTS replaces the single test concentration by a dilution series.
For `CCOC(=O)c1cnn(-c2ccccc2)c1NC(=O)c1cc2nc(-c3ccco3)cc(C(F)(F)Cl)n2n1`, the Potency entry was “inactive”.
For the compound `Cc1ccc(C)c(NC(=O)[C@@H]2CCCN2S(=O)(=O)c2cccc3cccnc23)c1`, the Potency result was “inactive”.
Under `C=C1CCCC2(C)CCC(C(C)(C)OC3OC(C)C(O)C(O)C3OC(=O)/C(C)=C\C)CC12` (stereo not given) stands “inactive”; under `COc1c(F)cccc1C(=O)N1C[C@@H](C)CC[C@H]1CNc1ccc(Br)cn1`, “inactive”; under `C/C=C/[C@@H]1C=C[C@@H]2C[C@H](C)CC[C@H]2[C@]1(C)/C(O)=C1/C(=O)[C@@H](CO)N(C)C1=O`, “inactive”.
For `CCOc1ccc(S(=O)(=O)N2CCCCCC2)c2ccccc12`, the Potency result was “inactive”.
For `CC1(C)CCCC2(C)C1C(OC(=O)/C=C/C=C/C=O)C=C1COC(=O)C12O` (stereo not given), the Potency result was “inactive”.
To `Cn1c(SCC(=O)N2CCC[C@H]2C(=O)Nc2ccccc2-c2ccccc2)nc2ccccc21` belongs “inactive”; to `CCNC(=O)Nc1ccc(-c2nc3c(c(N4CCOCC4C)n2)CCN(C2COC2)C3)cc1` (stereo not given), “inactive”; to `COc1cc2c(cc1OC(C)C)[C@H](c1ccc(Cl)cc1)N(c1ccc(N(C)CC3CCC(N4CCN(C)C(=O)C4)CC3)cc1)C(=O)C2` (stereo not given in full), “inactive”.
Regarding `CCN(CC)C(=O)c1ccc(Nc2nc(OCC3CCCCC3)c3[nH]cnc3n2)cc1`, the Potency result was “inactive”.
Regarding `COc1ccc(-n2c(SCCCN3C(=O)c4cccc5cccc(c45)C3=O)nnc2-c2ccncc2)cc1`, the Potency result was “inactive”.
In the case of `C=C1C(=O)O[C@H]2/C=C(/C)[C@@H](OC(C)=O)C/C=C(\C)C[C@@H](OC(=O)/C(=C/C)COC(=O)/C(=C/C)CO)[C@@H]12`, the Potency result is “inactive”.
As to `c1cc(-c2cnn3cc(-c4ccc(N5CCNCC5)cc4)cnc23)c2cccnc2c1`, the Potency entry is “inactive”.
For `C/C=C(\C)C(=O)OC1C[C@@]2(COC(C)=O)O[C@H]2/C=C\[C@@]2(C)O[C@@H]2[C@H]2OC(=O)C(COC(C)=O)=C12` (stereo not given in full), the Potency entry was “inactive”.
Take `Nc1ncnc2c1nc(Cl)n2C1OC2COP(=O)(O)OC2C1O` (stereo not given): the Potency result is “inactive”.
Turning to `C/C(=N\N=C(N)N)c1cc(NC(=O)CCCCCCCCC(=O)Nc2cc(/C(C)=N/N=C(N)N)cc(/C(C)=N/N=C(N)N)c2)cc(/C(C)=N/N=C(N)N)c1`, the Potency result is “inactive”.
Turning to `O=C(COc1ccc2ccccc2c1Br)Nc1cccnc1`, the Potency entry is “inactive”.
Regarding `COC(=O)C1=COC(O[C@@H]2O[C@H](CO[C@@H]3O[C@H](COC(=O)/C=C\c4ccc(O)cc4)[C@@H](O)[C@H](O)[C@H]3O)[C@@H](O)[C@H](O)[C@H]2O)C2C(CO)=CCC12` (stereo not given in full), the Potency entry was “inactive”.
On to `COc1c(CCC(=O)O)cccc1O[C@@H]1O[C@H](CO)[C@@H](O)[C@H](O)[C@H]1O`, for which the Potency entry was “inactive”.
With `CC1CCC/C=C/C(=O)c2c(O)cc(O)cc2CC(=O)O1` (stereo not given), the Potency entry is “inactive”.
In the case of `Cc1cc(F)ccc1[C@H]1C[C@@H](N2CCN3C(=O)CC[C@H]3C2)CCN1C(=O)N(C)[C@H](C)c1cc(C(F)(F)F)cc(C(F)(F)F)c1`, the Potency entry is “inactive”.
Regarding `C/C=C(\C)C(=O)OC1C=C(C)CC(OC(=O)c2ccc(O)cc2)C2C1(C)CCC2(O)C(C)C` (stereo not given), the Potency entry was “inactive”.
Turning to `Cc1ccc(C(C)C)c(O[C@@H]2O[C@H](CO)[C@@H](O)[C@H](O)[C@H]2O)c1`, the Potency result was “inactive”.
To `COc1cc(N2CCOCC2)ccc1NC(=O)c1csc(-c2cccnc2)n1` belongs “inactive”; to `Cc1nc2cc(C(=O)NCc3ccccn3)nn2c(C)c1Cc1cccc(Cl)c1`, “inactive”.
To `CC(F)(F)CN1CCOc2c(nn(-c3ccccc3Cl)c2-c2ccc(Cl)cc2)C1=O` belongs “inactive”.
Take `CCOC(=O)c1ccc(OCCC2CCN(c3ccc(C)nn3)CC2)cc1`: the Potency result is “inactive”.
As to `C/C=C(\C)C(=O)O[C@@H]1[C@@H](C)[C@]2(O)[C@@H]3C=C(C)C(=O)[C@H]3CC(CO)=C[C@H]2C2C(C)(C)[C@@]21OC(=O)C(C)CC` (stereo not given in full), the Potency result is “inactive”.
To `O=C(Nc1cccc2cccnc12)c1ccc(N2C(=O)[C@@H]3C4C=CC(C4)[C@@H]3C2=O)cc1` belongs “inactive”; to `CC(=O)OCC(=O)[C@@]12O[C@@H]1C[C@H]1[C@@H]3CC=C4C[C@@H](O)CC[C@]4(C)[C@H]3CC[C@@]12C`, “inactive”.
For the compound `CC(C)c1ccccc1OC(=O)NCCc1ccc2ccccc2c1`, the Potency entry was “inactive”.
In the case of `CCC(CC)C(c1ccc(Nc2nc3ccccc3s2)cc1)n1cncn1` (stereo not given), the Potency result was “inactive”.
Under `C=C(C(=O)OC[C@H]1O[C@@H](OC(=O)/C=C/c2ccccc2)[C@H](O)[C@@H](O)[C@@H]1O)C(O)CO` (stereo not given in full) stands “inactive”; under `COc1ccc(CN2CCN(CCCSc3cc(C(C)(C)C)c(O)c(C(C)(C)C)c3)CC2)c(OC)c1OC`, “inactive”.
